Our source for the growth values is PubChem BioAssay (NCI).

Molecules are shown by their SMILES. Compounds without any hit were thinned out: in the full panel of roughly 83,000, 20% have a hit.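 Activity criterion: percent growth below 10, measured after cells in 96-well plates were exposed to a single compound concentration for 48 hours.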 A number with no mark means an inactive call. The source made the active and inactive calls.

Common to all, as to assay: NCI-60 one-dose screen, 48 h (100 = growth as untreated, 0 = no growth, -100 = all killed)
Test [1] relates to SR leukemia. The note with it: 10 µM unless noted.
Test [2] relates to RPMI-8226 leukemia. The note with it: 10 µM unless noted.
The test system of test [3] is OVCAR-8 ovarian. The note with it: 10 µM unless noted.
Test [4] relates to OVCAR-5 ovarian. The note with it: 10 µM unless noted.
Test [5] concerns OVCAR-4 ovarian. The note with it: 10 µM unless noted.
Test [6] relates to SK-OV-3 ovarian. The note with it: 10 µM unless noted.
Test [7] relates to IGROV1 ovarian. The note with it: 10 µM unless noted.
The subject of test [8] is OVCAR-3 ovarian. The note with it: 10 µM unless noted.
Test [9] concerns HS 578T breast. The note with it: 10 µM.
Test [10] deals with NCI/ADR-RES ovarian. The note with it: 10 µM unless noted.

Turning to `CC(C)=CCc1cc2c(cc1O)C1=C(C(=O)C3=C(C1=O)S(=O)(=O)CCN3)C(C=C(C)C)O2` (stereo not given), the growth was 2.02% (active) in test [1]; 9.78% (active) in test [2]; -5.83% (active) in test [3]; -72.4% (active) in test [4]; -98.2% (active) in test [5]; -3.23% (active) in test [6]. For the same molecule, the growth is -30.6% (active) in test [7], 0.0791% (active) in [8], 11.1% in [9] and 73.8% in test [10].
As to `Clc1nc(Cl)c2ncn(C/C=C\Cn3cnc4c(Cl)nc(Cl)nc43)c2n1`, the growth in test [1] is -48.2% (active); in test [2], -61.2% (active); in [3] it was -57.4% (active); in [4] it was -9.17% (active); in test [5] it was -89.2% (active); in test [6], 32.8%. Further, the growth is -82.3% (active) in [7], -97% (active) in [8], -41.5% (active) in [9] and 30.1% in test [10].
As to `COc1ccc2c(c1OC)C(=O)O[C@@H]2[C@H]1c2c(c(C#CC#Cc3ccc(F)c(F)c3)c3c(c2OC)OCO3)CCN1C`, the growth was 60.2% in test [1]; 67.3% in test [2]; 87.9% in [3]; 96.5% in test [4]; 99.9% in test [5]; 76% in [6]. Also, the growth in test [7] was 90.1%; in test [8], 104%; in test [9], 101%; in test [10], 89.3%.
Take `Cc1cc(NCC(=O)Nc2ccc(-c3nc4ccccc4s3)cc2)no1`: the growth in test [1] is 69.9%; in [2], 98.4%; in [3] it was 96.4%; in test [4], 119%; in test [5], 111%; in test [6], 120%. Further, the growth is 88.5% in test [7], 99.3% in test [8], 101% in test [9] and 103% in test [10].
For `C=C1CC[C@@H]2[C@](C)(COC(C)=O)[C@H](OC(C)=O)CC[C@@]2(C)[C@@H]1C/C=C1/C(=O)OC[C@H]1OC(C)=O`, the growth in [1] is 5.73% (active); in test [2], 14.1%; in [3] it was 27.1%; in [4], 53.7%; in [5], 66.5%; in test [6], 101%. For the same molecule, the growth in test [7] was 103%; in test [8], -21.3% (active); in test [9] it was 100%; in [10], 25%.
As to `O=C(NCCO)Nc1ccc(-c2nc(N3CCOCC3)c3cccn3n2)cc1`, the growth in [1] is 8.14% (active); in test [2], 7.85% (active); in [3] it was 5.91% (active); in [4], -11% (active); in test [5], -15.5% (active); in test [6] it was -37.1% (active). Further, the growth in [7] is -25.9% (active); in test [8], 0.347% (active); in test [9], -34.5% (active); in test [10], 34.5%.
Regarding `O=C1CC(c2cccc(F)c2)c2c(n[nH]c2-c2ccc(Cl)cc2)N1` (stereo not given), the growth in test [1] is 89.3%; in test [2], 81.8%; in test [3], 85.9%; in [4] it was 84.7%; in test [5] it was 95.4%; in test [6], 86.4%. Further, the growth in [7] is 101%; in test [8], 100%; in test [9] it was 91.2%; in [10] it was 93.9%.
In the case of `CCN1CCN(c2nc(C)cc(N(CCCNc3ccnc4cc(Cl)ccc34)Cc3ccc4c(c3)OCO4)n2)CC1`, the growth in [1] is -45.2% (active); in test [2], -41.9% (active); in test [3], -12.4% (active); in test [4], 51.6%; in test [5], 2.74% (active); in test [6], 33.3%. Besides, the growth in test [7] is 0.209% (active); in [8] it was -28.3% (active); in [9] it was -44.8% (active); in [10], 30.2%.
Consider `CC(C)=CCc1cc2c(cc1O)C1=C(C(=O)C3=C(NCCS3(=O)=O)C1=O)C(C=C(C)C)O2` (stereo not given), for which the growth in test [1] was 6.83% (active); in test [2] it was 43.3%; in [3] it was 13.4%; in [4], 154%; in test [5], 32.9%; in [6] it was 69.3%. The growth in test [7] is 1.26% (active); in test [8], -0.915% (active); in test [9], 73.5%; in test [10] it was 86.6%.
For `C=C1C(=O)O[C@H]2[C@H]1CC/C(C=Nc1c(N)cc(C(F)(F)F)cc1C(F)(F)F)=C\CC[C@@]1(C)O[C@@H]21`, the growth in [1] is 0.897% (active); in test [2], -18.7% (active); in test [3], 4.81% (active); in [4], -9.13% (active); in test [5] it was -71.6% (active); in test [6], 48.8%. In addition, the growth in test [7] was -46.3% (active); in [8] it was -93.8% (active); in test [9], 16.7%; in test [10], -23.1% (active).
Consider `COc1ccc2c(CCC(c3ccccc3)c3ccccc3)c3[n+](cc2c1OC)CCc1cc2c(cc1-3)OCO2`, for which the growth in test [1] is -29.9% (active); in test [2] it was -9.79% (active); in test [3] it was 2.77% (active); in [4], 29%; in test [5], 13.3%; in test [6] it was -12.8% (active). Further, the growth in test [7] was 22.9%; in test [8], -0.03% (active); in test [9], 20.7%; in test [10], 78.9%.
As for `CCOc1cccc(/C=N/NC(=O)c2ccccc2Nc2ccnc(C(F)(F)F)c2)c1O`, the growth in test [1] was -20.1% (active); in [2] it was -19.7% (active); in test [3], 20.7%; in test [4] it was 13%; in [5] it was 25%; in test [6], 8.43% (active). Moreover, the growth in test [7] was -13.8% (active); in [8], 31.5%; in test [9], 39.2%; in [10] it was -0.31% (active).
Regarding `Cc1cc(N2CCOCC2)nc(N(CCNc2ccnc3cc(Cl)ccc23)Cc2cccs2)n1`, the growth in test [1] is -13% (active); in test [2], -11.9% (active); in test [3], 8.53% (active); in test [4], 83.2%; in test [5], 14.2%; in [6], 61.5%. In addition, the growth in [7] was 35.1%; in test [8], -73.9% (active); in test [9], 5.37% (active); in [10] it was 34.1%.
Consider `C=C1C(=O)O[C@H]2[C@H]1CC/C(CNC(=O)c1cc3cc(OC)ccc3[nH]1)=C\CC[C@@]1(C)O[C@@H]21`, for which the growth is -0.374% (active) in test [1]; -38.4% (active) in test [2]; -16.4% (active) in test [3]; -20.4% (active) in [4]; -3.23% (active) in test [5]; 59.3% in test [6]. For the same molecule, the growth in [7] was -19.8% (active); in [8], -90.7% (active); in test [9], -1.38% (active); in test [10], 54.3%.
